Reference: PubChem BioAssay (NCI)
About 79,000 compounds went through this panel and 15% of them were active in at least one assay; those are over-represented in the sample as a whole. Values without a mark were called inactive. Active and inactive are the calls of the source. Rule as the data show it: active = growth inhibition above about 70%; inactive = the rest.

What was measured:
[1] = NCI Yeast Anticancer Drug Screen. Data for the rad50 strain (AID 155);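 also: 0% = growth of vehicle-only cultures of the same strain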; conditions: S. cerevisiae rad50 strain growth inhibition, active compounds read high
Summary of the method: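 A DNA repair-deficient yeast mutant serves as the test organism; compound-induced growth inhibition is calculated against vehicle-treated cells.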

[2] = NCI Yeast Anticancer Drug Screen. Data for the mec2-1 strain (AID 157); conditions: S. cerevisiae mec2-1 strain, active compounds read high
Summary of the method: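 Each compound was tested on mec2-1 yeast, a strain altered in DNA damage repair or cell cycle control. Growth inhibition is reported relative to vehicle.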

[3] = NCI Yeast Anticancer Drug Screen. Data for the sgs1 mgt1 strain (AID 161);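 also: 0% = growth of cultures given vehicle only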; conditions: S. cerevisiae sgs1 mgt1 strain, active compounds read high
Summary of the method: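 Test agents were incubated with a DNA-repair-mutant yeast strain. Growth was then read and compared against vehicle-treated controls.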

[4] = NCI Yeast Anticancer Drug Screen. Data for the cln2 rad14 strain (AID 165);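 also: 0% = growth equal to vehicle treated cultures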; conditions: S. cerevisiae cln2 rad14 strain, active compounds read high
Summary of the method: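 Test compounds were added to cln2 rad14 yeast cultures; inhibition of growth was then determined by comparison with vehicle treatment.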

[5] = NCI Yeast Anticancer Drug Screen. Data for the bub3 strain (AID 167); conditions: S. cerevisiae bub3 mutant strain, active compounds read high
Summary of the method: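 Inhibition values come from growth of compound-treated mutant yeast normalised to vehicle-treated controls.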

[6] = NCI Yeast Anticancer Drug Screen. Data for the mlh1 rad18 strain (AID 175); conditions: S. cerevisiae mlh1 rad18 strain growth inhibition, active compounds read high
Summary of the method: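 Inhibition values reflect reduced growth of mutant yeast versus vehicle-treated controls following compound exposure; the mutations affect DNA damage repair.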

[7] = at 5.0 µM (retest, dose inferred, filed as 0.5)
[8] = at 50.0 µM (retest, dose inferred, filed as 5.0)

SMILES | growth inhibition [1, 7] | growth inhibition [1, 8] | growth inhibition ([1]; at 50.0 µM) | growth inhibition [2, 7] | growth inhibition [2, 8] | growth inhibition ([2]; at 50.0 µM) | growth inhibition [3, 7] | growth inhibition [3, 8] | growth inhibition ([3]; at 50.0 µM) | growth inhibition [4, 7] | growth inhibition [4, 8] | growth inhibition ([4]; at 50.0 µM) | growth inhibition [5, 7] | growth inhibition [5, 8] | growth inhibition ([5]; at 50.0 µM) | growth inhibition [6, 7] | growth inhibition [6, 8] | growth inhibition ([6]; at 50.0 µM)
CCOC(=O)c1csc(=S)[nH]1 | 2% | 83% (active) | 76.8% (active) | 2% | 32% | 80.2% (active) | -16% | 95% (active) | 74.5% (active) | 5% | 46% | -12.1% | -6% | 86% (active) | 47% | 15% | 96% (active) | 35.9%
O=S(=O)(O)c1ccc(N=Nc2ccc3c(S(=O)(=O)O)cccc3c2O)c2ccccc12 | 10% | -5% | -1.35% | 6% | -16% | -21.6% | 0% | -18% | -37.2% | -25% | -78% | 35% | -2% | -9% | -16.1% | -5% | -9% | 5%
O=[N+]([O-])C1C2C=CC(C2)[C@H]1c1ccc(Cl)cc1Cl (some centres not stated) | 28% | 70% (active) | 89.5% (active) | 29% | 85% (active) | 93.2% (active) | 33% | 96% (active) | 92.2% (active) | 15% | 73% (active) | 89% (active) | 52% | 93% (active) | 91.6% (active) | 37% | 89% (active) | 89.2% (active)
Cc1cc(N=[N+]=[N-])c2cc(C3CCCCC3)ccc2n1 | 12% | 99% (active) | 96.5% (active) | 8% | 98% (active) | 78.8% (active) | 7% | 99% (active) | 97.8% (active) | 8% | 69% | 90.3% (active) | 0% | 96% (active) | 90.9% (active) | -2% | 99% (active) | 96.8% (active)
COc1ccc(CN2CCCN(Cc3ccc(OC)cc3OC)C2c2cc(Cl)cc(Cl)c2O)c(OC)c1 | 10% | 52% | 73.8% (active) | 16% | 93% (active) | 33.3% | -10% | 75% (active) | 76.2% (active) | -2% | 35% | 30.9% | 3% | 79% (active) | 3.9% | 27% | 94% (active) | 61.4%
O=C(O)c1ccc2c(O)c3ccccc3c(O)c2c1 | 3% | 72% (active) | 99.6% (active) | 1% | 41% | 99.5% (active) | 3% | 52% | 99.6% (active) | 4% | 50% | 93.5% (active) | 21% | 57% | 99.5% (active) | 5% | 65% | 99.2% (active)
Cc1ccc(C2C(O)=C(c3ccccc3)Sc3ccc(C)cc32)cc1 (configuration not stated) | 12% | 33% | 35.6% | -5% | 77% (active) | 2.45% | 5% | 74% (active) | 77% (active) | -5% | 51% | 23.2% | -4% | 39% | 13.4% | -8% | 81% (active) | 31.4%
O=C(NCCCCCN1CCC2(CCCCC2)CC1)C(c1ccccc1)C1CCCCC1 (configuration not stated) | -1% | 99% (active) | 99.6% (active) | -12% | 98% (active) | 99.6% (active) | 0% | 97% (active) | 99.7% (active) | 5% | 99% (active) | 99.2% (active) | -15% | 100% (active) | 99.6% (active) | 0% | 99% (active) | 99.7% (active)
Cc1cccc2c(C(=O)CBr)cc(-c3ccc(Cl)cc3)nc12 | 54% | 91% (active) | 95.7% (active) | 89% (active) | 93% (active) | 95.3% (active) | 96% (active) | 91% (active) | 95.2% (active) | 36% | 85% (active) | 85.8% (active) | 74% (active) | 92% (active) | 95% (active) | 88% (active) | 90% (active) | 95.5% (active)
COc1cc(NCCCCCNC2CCCCC2)c2ncccc2c1 | 2% | 64% | 83.2% (active) | -4% | 17% | 46.5% | 21% | 63% | 74.1% (active) | 7% | 32% | 19.9% | 14% | 57% | 83.6% (active) | -18% | 27% | 74.2% (active)
N#Cc1c(-c2ccc(Cl)c(Cl)c2)c(-c2ccc(Cl)c(Cl)c2)nn(CC(=O)O)c1=O | -2% | 98% (active) | 38.1% | -2% | 100% (active) | 46.6% | 2% | 98% (active) | 50.7% | -3% | 99% (active) | 14.3% | -3% | 99% (active) | 34.2% | 0% | 99% (active) | 69.1%
Cc1ccc2c(c1)C1(SC(CC(=O)O)C(=O)N1c1ccc(Cl)cc1)C(=O)N2 (configuration not stated) | 4% | 5% | 2.3% | 0% | -1% | 12.3% | 1% | -6% | -6.85% | -1% | -4% | -4.2% | 1% | 0% | -2.8% | 0% | -49% | 10.5%
CC(=O)NCC1OC2COC(c3ccccc3)OC2C(NC(=O)c2ccccc2)C1OC(=O)c1ccccc1 (configuration not stated) | 15% | 10% | 22.4% | 15% | 10% | 11.8% | -11% | -13% | 2.3% | 6% | -15% | 6.7% | 8% | 5% | 7.55% | 15% | 9% | 91.3% (active)
CNS(=O)(=O)c1ccccc1C=C(c1ccccc1)c1ccccc1 | 2% | 90% (active) | 93.1% (active) | -12% | 93% (active) | 86.2% (active) | 4% | 93% (active) | 94% (active) | 2% | 89% (active) | 65.8% | -11% | 92% (active) | 81.8% (active) | -2% | 91% (active) | 94.1% (active)
COC1CCC(/C(C#N)=C/c2ccco2)CC1 (configuration not stated) | 17% | 22% | 61.7% | -5% | 13% | 57.3% | -5% | 26% | 78.2% (active) | 22% | 29% | -0.15% | 38% | 58% | 79.6% (active) | 8% | 49% | 57.1%
Clc1cccc2c(-c3ccccc3)c3cccc(Cl)c3cc12 | 4% | 45% | 58.8% | 3% | 50% | 39.6% | 8% | 35% | 42.2% | 6% | 54% | 50.9% | -2% | 51% | 36.2% | 1% | 68% | 91.4% (active)
O=C(NCc1ccc(F)cc1)c1ccc(C(=O)NCc2ccc(F)cc2)cc1 | 1% | -4% | -6.6% | -19% | 21% | -4.05% | -13% | 2% | -13.1% | 2% | 6% | 58.4% | 1% | 7% | -6.9% | -8% | -20% | -10.1%
O=c1c2ccccc2sc2c([N+](=O)[O-])ccc(NCCNCCO)c12 | 57% | 98% (active) | 87.2% (active) | 35% | 99% (active) | 92.1% (active) | 18% | 98% (active) | 86.7% (active) | 25% | 98% (active) | 87.2% (active) | 21% | 99% (active) | 88.5% (active) | 35% | 98% (active) | 83.3% (active)
COc1ccc(C(CC(=O)c2ccccc2)Sc2ccccc2N)cc1 (configuration not stated) | 46% | 52% | -4.15% | 54% | 51% | 26.9% | -13% | 32% | 32.4% | 44% | 20% | -13.3% | 35% | 57% | 49.8% | 36% | 46% | 7.35%
